According to PubChem BioAssay (EPA / NIEHS):
Calls of active or inactive are those of the source. Rule for the calls: active = hit-call score of the fitted dose curve at least 0.9, where 1 is the maximum; inactive = score below 0.9.

Assay: ATG_Ets_CIS: Attagene CIS-FACTORIAL HepG2 Assay for human Erythroblast Transformation Specific (ETS) (AID 2282941)
Conditions: HepG2 ETS cis-reporter transcription, actives raise or lower the signal
Method: ATG_CIS is a cell-based, multiplexed-readout assay that uses HepG2, a human liver cell line, with measurements taken at 24 hours after chemical dosing in a 24-well plate.ATG_Ets_CIS is one of 52 assay component(s) measured or calculated from the ATG_CIS assay. It is designed to make measurements of mRNA induction, a form of inducible reporter, as detected with fluorescence intensity signals by Reverse transcription polymerase chain reaction (RT-PCR) and Capillary electrophoresis technology.Data from the assay component ATG_Ets_CIS was analyzed into 1 assay endpoint. This assay endpoint, ATG_Ets_CIS, was analyzed with bidirectional fitting relative to DMSO as the negative control and baseline of activity. Using a type of inducible reporter, measures of mRNA for gain or loss-of-signal activity can be used to understand the reporter gene at the transcription factor-level as they relate to the gene ETS1. Furthermore, this assay endpoint can be referred to as a primary readout, because this assay has produced multiple assay endpoints where this one serves a reporter gene function. To generalize the intended target to other relatable targets, this assay endpoint is annotated to the dna binding intended target family, where the subfamily is winged helix-turn-helix.
Human liver HepG2 cells are transiently transfected with multiple reporter transcription units (MRTUs) in 6-well plates using FuGene 6 reagent (Roche; 3 ml FuGene/1 mg DNA). The MRTU constructs are regulated by a cis-regulating element (promoter). […] A major difference between the CIS and TRANS system is that in CIS activities of endogenous TFs are measured, whereas the TRANS assay evaluates changes in activities of exogenous, chimeric NR-Gal4 proteins. […] At the end of 24 hour incubation, total RNA was isolated using TriZol reagent (Invitrogen). The isolated RNA is then reverse-transcribed using oligo(dT) primer and Mo-MLV reverse transcriptase (Invitrogen) with DNAse I (Ambion) treatment for 30 min. The one-tenth of the produced cDNA was amplified by PCR using Taq DNA polymerase (Invitrogen) and two reporter sequence-specific primers. The PCR products were fluorescently labeled by primer extension with 6-arboxyfluorescein (6-FAM) 5'-labeled reporter sequence-specific primer (2 min at 95 C, 20 s at 68 C and 10 min at 72 C) and these products were digested with 5U of HpaI (New England Biolabs) for 2h at 37 C. The fragments were purified using Qiaquick PCR columns (Qiagen), analyzed on an ABI 3130xL genetic analyzer (Applied Biosystems) with peak positions identified by using a set of X-rhodamine (ROX)-labeled MapMarker1000 molecular weight standards (BioVentures). The raw capillary electrophoresis data was processed using Attagraph software (Attagene).

| SMILES | outcome | AC50 |
| --- | --- | --- |
| CN(C)NC(=O)CCC(=O)O | inactive |  |
| CON=C(C(=O)OC)c1ccccc1CON=C(C)c1cccc(C(F)(F)F)c1 | inactive |  |
| CC(COc1ccc(Oc2ccccc2)cc1)Oc1ccccn1 (stereo not given) | inactive |  |
| COc1ccc(C(=CC(=O)N2CCOCC2)c2ccc(Cl)cc2)cc1OC |  | 23.2 µM (active) |
| CN1COCN(Cc2cnc(Cl)s2)C1=N[N+](=O)[O-] | inactive |  |
| CCOP(=S)(OCC)Oc1ccc([N+](=O)[O-])cc1 | inactive |  |
| CC(C)=CC1C(C(=O)OCN2C(=O)C3=C(CCCC3)C2=O)C1(C)C (stereo not given) | inactive |  |
| CC(C1CC1)C(O)(Cn1cncn1)c1ccc(Cl)cc1 (stereo not given) | inactive |  |
| Nc1c(Cl)cc([N+](=O)[O-])cc1Cl | inactive |  |
| COP(=O)(OC)SCn1c(=O)oc2cc(Cl)cnc21 | inactive |  |
| CNC(=O)ON=C(SC)C(=O)N(C)C | inactive |  |
| CCc1cccc(C)c1N(C(=O)CCl)C(C)COC (stereo not given) | inactive |  |
| C#CC(C)(C)NC(=O)c1cc(Cl)cc(Cl)c1 | inactive |  |
| CC1=NNC(=O)N(/N=C/c2cccnc2)C1 | inactive |  |
| CCNc1nc(Cl)nc(NC(C)(C)C#N)n1 | inactive |  |
| CC(Oc1cccc(Cl)c1)C(=O)O (stereo not given) | inactive |  |
| CCc1cnc(C2=NC(C)(C(C)C)C(=O)N2)c(C(=O)O)c1 (stereo not given) | inactive |  |
| COc1cc(OC)nc(Sc2cccc(Cl)c2C(=O)O)n1 | inactive |  |
| CCOP(=S)(OCC)SCCSCC | inactive |  |
| CCCSP(=O)(OCC)Oc1ccc(Br)cc1Cl (stereo not given) | inactive |  |

| SMILES | outcome | AC50 |
| --- | --- | --- |
| C[N+]1(C)CCCCC1 | inactive |  |
| Nc1nc(N)nc(NC2CC2)n1 | inactive |  |
| CC[C@H](C)[C@H]1O[C@]2(C=C[C@@H]1C)C[C@@H]1C[C@@H](C/C=C(\C)[C@@H](O[C@H]3C[C@H](OC)[C@@H](O[C@H]4C[C@H](OC)[C@@H](NC)[C@H](C)O4)[C@H](C)O3)[C@@H](C)/C=C/C=C3\CO[C@@H]4[C@H](O)C(C)=C[C@@H](C(=O)O1)[C@]34O)O2 | inactive |  |
| COP(=O)(OC)C(O)C(Cl)(Cl)Cl (stereo not given) | inactive |  |
| O=c1ccc(=O)[nH][nH]1 | inactive |  |
| CCCCOC(=O)[C@@H](C)Oc1ccc(Oc2ccc(C#N)cc2F)cc1 | inactive |  |
| CNC(=O)Oc1cccc2c1OC(C)(C)O2 |  | 75.9 µM (active) |
| CN(C)[C@@H]1C(=O)C(C(N)=O)=C(O)[C@@]2(O)C(=O)C3=C(O)c4c(O)cccc4[C@@](C)(O)[C@H]3[C@H](O)[C@@H]12 | inactive |  |
| N#CSCSC#N | inactive |  |
| Cc1ccn2nc(S(=O)(=O)Nc3c(F)cccc3F)nc2n1 | inactive |  |
| CCOP(=S)(OCC)OC(Cl)C(Cl)(Cl)Cl (stereo not given) | inactive |  |
| CCOC(=O)CC(SP(=O)(OC)OC)C(=O)OCC (stereo not given) | inactive |  |
| CCCSP(=O)(OCC)SCCC | inactive |  |
| Cc1nn(-c2cc(NS(C)(=O)=O)c(Cl)cc2Cl)c(=O)n1C(F)F | inactive |  |
| CCOP(=O)(SC(C)CC)N1CCSC1=O (stereo not given) | inactive |  |
| FC(F)C(F)(F)OCC(Cn1cncn1)c1ccc(Cl)cc1Cl (stereo not given) | inactive |  |
| COP(=O)(OC)OC(Br)C(Cl)(Cl)Br (stereo not given) | inactive |  |
| CC(=NC#N)N(C)Cc1ccc(Cl)nc1 | inactive |  |
| CCCOCC(=Nc1ccc(Cl)cc1C(F)(F)F)n1ccnc1 | inactive |  |
| CCCCN(CC)c1c([N+](=O)[O-])cc(C(F)(F)F)cc1[N+](=O)[O-] | inactive |  |
